In PubChem BioAssay AID602270 (The Scripps Research Institute Molecular Screening Center, 2012) one finds activation data, which are given here for 24 compounds.

This is one part of the list. The source made the active and inactive calls. Cut-off read from the data, not from the text of the source: active = activation above about 4%; inactive = the rest.

The test system of the test is Methionine sulfoxide reductase A (Bos taurus). Kind of test: methionine sulfoxide reductase A activation – biochemical, absorbance, bovine, HTS, confirmation (AID 602270).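 Note: enzyme coupled to thioredoxin and thioredoxin reductase with NADPH; 0% = vehicle wells and 100% = reference activator wells.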 The settings on record: purified bovine MsrA, absorbance read-out; at 10.6 µM; hits give high values.
Consider `CN1c2ccc(C=O)c3c(C=O)ccc(c23)N(C)C1(C)C`, for which the activation is -1.46% (inactive).
Consider `CCOc1ccccc1OCCCNCc1ccccc1`, for which the activation was -4.03% (inactive).
In the case of `CC1(C)S[C@@H]2[C@H](NC(=O)COc3ccccc3)C(=O)N2C1C(=O)OCc1ccccc1` (some centres undefined), the activation is 0.74% (inactive).
Regarding `COC(=O)CN1C(=O)C(O)=C(C(C)=O)C1c1ccc([N+](=O)[O-])cc1` (centres undefined), the activation is -2.94% (inactive).
On to `COc1cc(NC(=O)COC(=O)c2ccc([N+](=O)[O-])s2)cc(OC)c1OC`, for which the activation was 4.75% (active).
Turning to `O=C(NC1=CC(=O)c2ccccc2C1=O)c1ccccc1`, the activation is 14.4% (active).
Turning to `O=c1c2cc(Br)ccc2nc(-c2cccc(Cl)c2)n1O`, the activation is -1.14% (inactive).
The result for `CCN(CC)CCCC(C)n1c2nc(=O)[nH]c(=O)c-2nc2cc(Cl)ccc21` (centres undefined) reads 8.41% (active).
Regarding `CC(=O)NC(Cc1c[nH]c2ccccc12)C(=O)O` (centres undefined), the activation was -0.4% (inactive).
In the case of `CC(C)(C)C(=O)CCN1C(=O)C2(OCCO2)c2ccccc21`, the activation is -4.67% (inactive).
With `COc1cccc(CNCCc2c[nH]c3ccccc23)c1OCc1ccccc1F`, the activation is -2.23% (inactive).
The result for `CCOc1ccc2[nH]c(=S)sc2c1` reads 1.68% (inactive).
Turning to `CCCCNC(=O)OC(C)CNC(=O)OC` (centres undefined), the activation was -2.15% (inactive).
The result for `CSCCC1NC(=O)N(CC(=O)Nc2cccc(S(=O)(=O)N3CCCCCC3)c2)C1=O` (centres undefined) reads -0.9% (inactive).
Consider `C=CCn1c(SCC(=O)c2c(N)n(C)c(=O)n(C)c2=O)nc2sc(CC)cc2c1=O`, for which the activation was -2.75% (inactive).
`O=C(O)C1CCCCC1C(=O)Nc1ccc(Cl)cc1` (centres undefined): the activation was -0.71% (inactive).
As for `COc1ccc2nc(N3CCCC(O)C3)c(C#N)cc2c1` (centres undefined), the figure is -2.45% (inactive); as for `O=C(O)c1ccccc1NC(=O)c1ccccc1-c1ccccc1C(=O)O`, -3.02% (inactive).
As for `Cc1noc(NS(=O)(=O)c2ccc(NC(=O)C34CCC(CC3)C4)cc2)c1C`, the figure is -0.66% (inactive).
On to `COc1ccc(Cl)cc1NS(=O)(=O)c1cccc(C(=O)NCC2CCCO2)c1` (centres undefined), for which the activation was 2.13% (inactive).
`O=C(NCc1ccccc1)C1c2ccccc2OCC(=O)N1C1CC1` (centres undefined): the activation was 1.81% (inactive).
For `Cc1ccc(COC(=O)CN2C(=O)NC3(CCCC3)C2=O)cc1`, the activation was -1.66% (inactive).
In the case of `CC(=O)N(O)CCCCCNC(=O)CCC(=O)N(O)CCCCCNC(=O)CCC(=O)N(O)CCCCCNC(=O)CCC(=O)O`, the activation was -3.63% (inactive).
As for `O=C(O)Cc1ccc(NC(=O)C2CCCCC2C(=O)O)cc1` (centres undefined), the figure is -1.24% (inactive).
